# Test results taken from PubChem BioAssay (EPA / NIEHS).
# Inconclusive results are not listed. Activity calls are given as the source filed them. How the source made its calls: active means hit-call score of the fitted dose curve at least 0.9, where 1 is the maximum; inconclusive means response in the unintended direction; inactive means score below 0.9.
# Read-out: organic anion transporter (SLCO1B1), SLCO1B1 (gene 10599)
# Assay: CLD_SLCO1B1_6hr: CellzDirect (CLD) Gene Expression Assay for organic anion transporter (SLCO1B1) at 6 hours (AID 2283668)
# Experimental: CLD_6hr is a cell-based, multiplexed-readout assay that uses hepatocyte, a human liver primary cell, with measurements taken at 6 hours after chemical dosing in a 96-well plate.CLD_SLCO1B1_6hr is one of 16 assay component(s) measured or calculated from the CLD_6hr assay. It is designed to make measurements of mRNA induction, a form of inducible reporter, as detected with chemiluminescence signals by Quantitative Nuclease Protection Assay (qNPA) technology.Data from the assay component CLD_SLCO1B1_6hr was analyzed at the endpoint, CLD_SLCO1B1_6hr, in the positive analysis fitting direction relative to DMSO as the negative control and baseline of activity. Using a type of inducible reporter, gain-of-signal activity can be used to understand changes in the reporter gene as they relate to the gene SLCO1B1. Furthermore, this assay endpoint can be referred to as a primary readout. To generalize the intended target to other relatable targets, this assay endpoint is annotated to the transporter intended target family, where subfamily is organic anion transporter.
# Human hepatocyte cultures were treated daily for two consecutive days with fresh dosing solutions containing appropriate concentrations of the 320 ToxCast chemicals (chemical identities were blinded to CellzDirect and other ToxCast collaborators), vehicle control (0.2% DMSO), and positive control inducers as summarized in Table 1. Due to the large number of treatment groups and chemicals examined, the ToxCast chemicals were divided into two groups (spanning two independent cultures of hepatocytes from separate donor preparations (Hu778: ToxCast plates 1 and 2; Hu776: ToxCast plates 3 and 4). Each preparation of human hepatocyte cultures was treated with respective vehicle control, medium only control, set of six positive controls/reference chemicals for the five hepatic receptor pathways, and a subset of eight of the ToxCast chemicals (indoxacarb, pyrithiobac-sodium, norflurazon, cyhalofop-butyl, methomyl, thiram, acetochlor, and propiconazole). These replicate data, coupled with internal replicates designed within the blinded ToxCast chemical library, provided additional data to evaluate interindividual differences between hepatocyte preparations and their potential impact on chemical profiles.Cell morphology and integrity were evaluated using phase-contrast microscopy as an indicator of hepatocyte cell health (Tyson & Green, 1987). Cultures for each treatment group (i.e., media, vehicle [0.2% DMSO], positive control inducers [multiple concentrations], and the ToxCast chemicals [multiple concentrations]) were observed and cell morphology was assessed relative to vehicle control cultures at each harvest time point (0, 6, 24, or 48 h). […] Images were evaluated at the conclusion of the study to assess changes in cell integrity and account for the effects of chemical exposure on uncharacteristic changes in concentration-dependent gene expression profiles. The results from these determinations of apparent cytotoxicity were annotated (yes/no) alongside the corresponding qNPA data for reference.At the conclusion of each treatment period, hepatocyte cultures (96-well) were washed with 1 volume of HBSS, lysed by addition of 25 ul ArrayPlate lysis buffer (HTG, Tucson, AZ), and 70 ul/well of Denaturation Oil, denatured by incubation at 95C for 10 min, and frozen at approximately -70C until analysis by nuclease protection assay (qNPA) (Roberts et al., 2007). For qNPA analysis, cell lysates were thawed at 50C for approximately 30 min, qNPA probes were added, and samples were incubated at 95C for 10 min to begin the detection process by denaturing the target RNA, dissociating the duplexes and secondary structure hybridization. At the conclusion of the hybridization period, S1 nuclease reagent was added to each sample to digest all nonprotected nucleotides at 50C for 60-90 min. […]
row,Compound,outcome
1,CC1COC(Cn2cncn2)(c2ccc(Oc3ccc(Cl)cc3)cc2Cl)O1 (centres undefined),inactive
2,CCCCOC(=O)c1ccccc1C(=O)OCCCC,inactive
3,CCOC(=O)CC(SP(=S)(OC)OC)C(=O)OCC (centres undefined),inactive
4,COC(=O)N(OC)c1ccccc1COc1ccn(-c2ccc(Cl)cc2)n1,inactive
5,COP(N)(=O)SC (centres undefined),inactive
6,C=CCC1=C(C)C(OC(=O)C2C(C=C(C)C)C2(C)C)CC1=O (centres undefined),inactive
7,COc1nc(NC(C)C)nc(NC(C)C)n1,inactive
8,CO/C=C(/C(=O)OC)c1ccccc1Oc1cc(Oc2ccccc2C#N)ncn1,inactive
9,CCCCNC(=O)OCC#CI,inactive
10,CCCCC(CC)COC(=O)c1ccccc1C(=O)OCC(CC)CCCC (centres undefined),inactive
11,CCc1nn(C)c(C(=O)NCc2ccc(C(C)(C)C)cc2)c1Cl,inactive
12,COP(=S)(OC)Oc1nc(Cl)c(Cl)cc1Cl,inactive
13,Cc1ccc(-c2c(Cl)nc(C#N)n2S(=O)(=O)N(C)C)cc1,inactive
14,CCCN(CCC)c1c([N+](=O)[O-])cc(S(N)(=O)=O)cc1[N+](=O)[O-],inactive
15,O=C(O)c1nc(Cl)ccc1Cl,inactive
16,N#Cc1cc(Br)c(O)c(Br)c1,inactive
17,CCON=C(CC)C1=C(O)CC(c2c(C)cc(C)cc2C)CC1=O (centres undefined),inactive

row,Compound,outcome
1,CCOc1cc(Oc2ccc(C(F)(F)F)cc2Cl)ccc1[N+](=O)[O-],inactive
2,CN(C)C(=S)SSC(=S)N(C)C,inactive
3,CCNc1nc(Cl)nc(NCC)n1,inactive
4,C=CCC1=C(C)[C@@H](OC(=O)[C@@H]2[C@@H](C=C(C)C)C2(C)C)CC1=O,inactive
5,COc1nc(C)nc(NC(=O)NS(=O)(=O)c2ccccc2Cl)n1,inactive
6,COC(=O)c1ccccc1C(=O)OC,inactive
7,Cc1c(F)c(F)c(COC(=O)C2C(/C=C(\Cl)C(F)(F)F)C2(C)C)c(F)c1F (centres undefined),inactive
8,COc1cnc(OC)n2nc(NS(=O)(=O)c3c(OCC(F)F)cccc3C(F)(F)F)nc12,inactive
9,COC(=O)C(C)Oc1ccc(Oc2ccc(Cl)cc2Cl)cc1 (centres undefined),inactive
10,CCCCNC(=O)n1c(NC(=O)OC)nc2ccccc21,inactive
11,COC(=O)C=C(C)OP(=O)(OC)OC,inactive
12,CCNc1nc(Cl)nc(NC(C)C)n1,inactive
13,COc1nc(C)nc(NC(=O)NS(=O)(=O)c2ccccc2CCC(F)(F)F)n1,inactive
14,OC(c1ccc(Cl)cc1)(c1cncnc1)c1ccccc1Cl (centres undefined),inactive
15,CC(C)(C)c1ccc(CSc2cnn(C(C)(C)C)c(=O)c2Cl)cc1,inactive
16,Oc1ccccc1-c1ccccc1,inactive
17,CC(C)C1(C)N=C(c2nc3ccccc3cc2C(=O)O)NC1=O (centres undefined),inactive
